Drawing on PubChem BioAssay (EPA / NIEHS), this text covers outcome and AC50 for ten molecules.

Records with an inconclusive call do not appear. Calls of active or inactive are those of the source. Rule for the calls, unless noted: active = hit-call score of the fitted dose curve at least 0.9, where 1 is the maximum; inconclusive = response in the unintended direction; inactive = score below 0.9.

The nature of assay [1]: CLD_ACTIN_6hr: CellzDirect (CLD) Gene Expression Assay for Baseline Control (Actin) at 6 hours (AID 2283676).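 Note: active means increased actin mRNA relative to DMSO vehicle.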 Summed up:
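Baseline actin transcript level measured by qNPA (S1 nuclease protection, chemiluminescence) in human hepatocyte cultures 6 h after chemical exposure; 0.2% DMSO vehicle as reference, cytotoxicity noted from morphology.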

Read-out in assay [2]: Cytochrome P450 2B6 (Homo sapiens) (UniProt P20813)
Kind of assay: CLD_CYP2B6_6hr: CellzDirect (CLD) Gene Expression Assay for xenobiotic metabolism (CYP2B6) at 6 hours (AID 2283677).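 Note: actives raise CYP2B6 transcript above DMSO baseline so AC50 marks an inducer.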 In short, it runs like this: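 CYP2B6 transcript levels, read by chemiluminescent qNPA, were fitted for increase versus DMSO baseline; cultured human liver hepatocytes from two donor preparations were harvested 6 h after exposure to test chemicals at multiple concentrations.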

Read-out in assay [3]: Cytochrome P450 2C19 (Homo sapiens) (UniProt P33261)
Kind of assay: CLD_CYP2C19_6hr: CellzDirect (CLD) Gene Expression Assay for xenobiotic metabolism (CYP2C19) at 6 hours (AID 2283678). In short, it runs like this:
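CYP2C19 transcript induction was quantified by quantitative nuclease protection assay with chemiluminescent read-out, 6 h after dosing. Cells were primary human hepatocytes from two donor preparations, given fresh dosing solutions daily in 0.2% DMSO vehicle. Activity was relative to DMSO.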

Assay [4] can be described thus: CCTE_Padilla_ZF_144hpf_TERATOSCORE: (Legacy) CCTE's 144 Hour Post-fertilization zebrafish Assay Teratoscore, Padilla Lab (AID 2283679; active = hit-call score of the fitted dose curve at least 0.9, where 1 is the maximum; inactive = score below 0.9;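 for AC50: zebrafish embryos with chorions exposed by immersion from 6-8 hpf to 5 dpf with daily renewal; teratogenicity score from eye scoring of death hatching and malformations at 144 hpf; higher score means more developmental defects relative to DMSO baseline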). In short, it runs like this:
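Larvae scored by eye at 144 hpf for death, hatching and malformations after a day in clean Hanks'. Before that, daily-renewed exposure at 80 uM (0.4% DMSO, 26C) from roughly 6-8 hpf through 5 dpf, 4 embryos per chemical.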

Read-out in assay [5]: Cytochrome P450 3A4 (Homo sapiens) (UniProt P08684)
Kind of assay: CLD_CYP3A4_6hr: CellzDirect (CLD) Gene Expression Assay for xenobiotic metabolism (CYP3A4) at 6 hours (AID 2283680). In short, it runs like this:
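CYP3A4 mRNA induction, 6 h after dosing of cultured primary human hepatocytes from two donors, read by quantitative nuclease protection (qNPA, chemiluminescence). Vehicle 0.2% DMSO as baseline; morphology-based cytotoxicity annotated yes/no.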

Read-out in assay [6]: Broad substrate specificity ATP-binding cassette transporter ABCG2 (Homo sapiens) (UniProt Q9UNQ0)
Kind of assay: CLD_ABCG2_24hr: CellzDirect (CLD) Gene Expression Assay for ABC Transporter (ABCG2) at 24 hours (AID 2283685). In short, it runs like this:
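ABCG2 mRNA induction, read as gain of chemiluminescent signal over 0.2% DMSO, was measured by quantitative nuclease protection at 24 h. Cultured human liver hepatocytes were given fresh dosing solutions of test chemicals at several concentrations each day.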

Read-out in assay [7]: Cytochrome P450 2C9 (Homo sapiens) (UniProt P11712)
Kind of assay: CLD_CYP2C9_24hr: CellzDirect (CLD) Gene Expression Assay for xenobiotic metabolism (CYP2C9) at 24 hours (AID 2283688). In short, it runs like this: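 Induction of CYP2C9 mRNA was quantified by quantitative nuclease protection assay (chemiluminescence), gain of signal versus 0.2% DMSO vehicle, 24 h after dosing. Human primary hepatocytes (two donors) received fresh chemical daily at multiple concentrations; morphology-based cytotoxicity flagged yes/no.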

Read-out in assay [8]: Cytochrome P450 3A4 (Homo sapiens) (UniProt P08684)
Kind of assay: CLD_CYP3A4_24hr: CellzDirect (CLD) Gene Expression Assay for xenobiotic metabolism (CYP3A4) at 24 hours (AID 2283689). Summed up: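 CYP3A4 mRNA induction read by quantitative nuclease protection (chemiluminescence) 24 hr after dosing. Cultured human hepatocytes (two donor preparations) treated daily, vehicle 0.2% DMSO; phase-contrast morphology annotates cytotoxicity.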

Read-out in assay [9]: sulfotransferase (SULT2A), SULT2A1 (gene 6822)
Kind of assay: CLD_SULT2A_24hr: CellzDirect (CLD) Gene Expression Assay for sulfotransferase (SULT2A) at 24 hours (AID 2283694).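 For AC50: potency for increased SULT2A1 mRNA level as induction over DMSO baseline.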 Summed up: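 mRNA is measured by qNPA: probe hybridisation, S1 nuclease digestion, chemiluminescence, in lysates from human primary hepatocytes harvested 24 h after daily dosing. Vehicle was 0.2% DMSO. Phase-contrast microscopy flagged cytotoxicity (yes/no).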

Read-out in assay [10]: glucuronosyltransferase (UGT1A1), UGT1A1 (gene 54658)
Kind of assay: CLD_UGT1A1_24hr: CellzDirect (CLD) Gene Expression Assay for glucuronosyltransferase (UGT1A1) at 24 hours (AID 2283696). Summed up:
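UGT1A1 transcript induction was measured by quantitative nuclease protection assay (chemiluminescence) in human hepatocyte cultures 24 h after daily fresh dosing, with 0.2% DMSO as vehicle and baseline.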

Read-out in assay [11]: Cytochrome P450 2C19 (Homo sapiens) (UniProt P33261)
Kind of assay: CLD_CYP2C19_24hr: CellzDirect (CLD) Gene Expression Assay for xenobiotic metabolism (CYP2C19) at 24 hours (AID 2283687).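 Note: activity means mRNA induction above DMSO vehicle baseline.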 Summed up:
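CYP2C19 mRNA was quantified by qNPA chemiluminescence after 24 h of daily dosing of cultured human primary hepatocytes from two donors; vehicle was 0.2% DMSO, and increases over DMSO baseline were fitted.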

Read-out in assay [12]: ABC Transporter (ABCB11), ABCB11 (gene 8647)
Kind of assay: CLD_ABCB11_48hr: CellzDirect (CLD) Gene Expression Assay for ABC Transporter (ABCB11) at 48 hours (AID 2283697). Summed up: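 Induction of ABCB11 mRNA relative to 0.2% DMSO, measured at 48 h by qNPA chemiluminescence. Cultured human hepatocytes (two donors) received fresh dosing solutions at several concentrations on two consecutive days.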

Read-out in assay [13]: Cytochrome P450 3A4 (Homo sapiens) (UniProt P08684)
Kind of assay: CLD_CYP3A4_48hr: CellzDirect (CLD) Gene Expression Assay for xenobiotic metabolism (CYP3A4) at 48 hours (AID 2283698). In short, it runs like this:
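CYP3A4 induction read by qNPA chemiluminescence after 48 h, with fresh dosing solutions on consecutive days, in cultured human hepatocytes (two donors). Vehicle 0.2% DMSO as baseline; microscopy-based cytotoxicity annotated yes/no alongside data.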

Read-out in assay [14]: xenobiotic metabolism (CYP1A2), CYP1A2 (gene 1544)
Kind of assay: CLD_CYP1A2_24hr: CellzDirect (CLD) Gene Expression Assay for xenobiotic metabolism (CYP1A2) at 24 hours (AID 2283683). Summed up: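 CYP1A2 mRNA induction measured by quantitative nuclease protection (chemiluminescent) in human primary hepatocytes 24 h after multi-concentration chemical dosing with daily fresh solutions. DMSO (0.2%) baseline; positive-direction fitting; morphology-based cytotoxicity noted.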

Read-out in assay [15]: Cytochrome P450 2B6 (Homo sapiens) (UniProt P20813)
Kind of assay: CLD_CYP2B6_24hr: CellzDirect (CLD) Gene Expression Assay for xenobiotic metabolism (CYP2B6) at 24 hours (AID 2283686). Summed up:
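qNPA chemiluminescent measurement of mRNA at 24 hours in human primary hepatocyte cultures from two donor preparations, with daily fresh dosing and 0.2% DMSO vehicle as baseline. Morphology-based cytotoxicity flagged yes/no.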

Read-out in assay [16]: ABC Transporter (ABCB1), ABCB1 (gene 5243)
Kind of assay: CLD_ABCB1_48hr: CellzDirect (CLD) Gene Expression Assay for ABC Transporter (ABCB1) at 48 hours (AID 2283695). In short, it runs like this:
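ABCB1 mRNA was measured by quantitative nuclease protection assay (chemiluminescence) 48 h after dosing. Human hepatocyte cultures from two separate donors received fresh dosing solutions daily for two days, with 0.2% DMSO as vehicle. Positive-direction fit against DMSO.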

Cytochrome P450 2C19 (Homo sapiens), sequence (P33261 whole entry, looked up): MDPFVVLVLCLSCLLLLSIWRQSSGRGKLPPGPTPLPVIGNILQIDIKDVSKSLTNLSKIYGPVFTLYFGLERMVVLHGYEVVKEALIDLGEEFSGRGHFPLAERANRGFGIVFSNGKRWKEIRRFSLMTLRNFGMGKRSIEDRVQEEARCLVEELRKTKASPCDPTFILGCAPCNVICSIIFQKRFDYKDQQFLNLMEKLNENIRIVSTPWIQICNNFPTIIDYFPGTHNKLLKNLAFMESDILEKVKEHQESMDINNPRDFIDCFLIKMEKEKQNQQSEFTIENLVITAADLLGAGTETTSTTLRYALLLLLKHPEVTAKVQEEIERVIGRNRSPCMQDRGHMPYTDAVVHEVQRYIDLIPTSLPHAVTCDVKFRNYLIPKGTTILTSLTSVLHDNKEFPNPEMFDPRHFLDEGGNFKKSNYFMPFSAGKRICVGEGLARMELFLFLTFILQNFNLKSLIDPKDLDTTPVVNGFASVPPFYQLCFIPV
Cytochrome P450 3A4 (Homo sapiens), sequence (P08684 whole entry, looked up): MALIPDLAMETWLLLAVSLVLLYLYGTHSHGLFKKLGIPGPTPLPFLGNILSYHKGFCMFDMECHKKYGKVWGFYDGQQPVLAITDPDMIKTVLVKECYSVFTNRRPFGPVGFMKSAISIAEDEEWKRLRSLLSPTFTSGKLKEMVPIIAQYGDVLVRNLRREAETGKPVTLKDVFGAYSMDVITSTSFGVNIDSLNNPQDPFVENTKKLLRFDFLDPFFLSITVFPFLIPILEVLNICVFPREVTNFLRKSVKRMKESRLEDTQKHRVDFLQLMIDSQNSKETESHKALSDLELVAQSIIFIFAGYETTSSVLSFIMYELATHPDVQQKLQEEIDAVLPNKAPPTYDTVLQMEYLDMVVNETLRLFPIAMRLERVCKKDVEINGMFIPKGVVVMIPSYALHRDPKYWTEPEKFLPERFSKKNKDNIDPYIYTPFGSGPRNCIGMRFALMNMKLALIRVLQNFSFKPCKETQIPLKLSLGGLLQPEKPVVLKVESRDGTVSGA
Broad substrate specificity ATP-binding cassette transporter ABCG2 (Homo sapiens), sequence (Q9UNQ0 whole entry, looked up): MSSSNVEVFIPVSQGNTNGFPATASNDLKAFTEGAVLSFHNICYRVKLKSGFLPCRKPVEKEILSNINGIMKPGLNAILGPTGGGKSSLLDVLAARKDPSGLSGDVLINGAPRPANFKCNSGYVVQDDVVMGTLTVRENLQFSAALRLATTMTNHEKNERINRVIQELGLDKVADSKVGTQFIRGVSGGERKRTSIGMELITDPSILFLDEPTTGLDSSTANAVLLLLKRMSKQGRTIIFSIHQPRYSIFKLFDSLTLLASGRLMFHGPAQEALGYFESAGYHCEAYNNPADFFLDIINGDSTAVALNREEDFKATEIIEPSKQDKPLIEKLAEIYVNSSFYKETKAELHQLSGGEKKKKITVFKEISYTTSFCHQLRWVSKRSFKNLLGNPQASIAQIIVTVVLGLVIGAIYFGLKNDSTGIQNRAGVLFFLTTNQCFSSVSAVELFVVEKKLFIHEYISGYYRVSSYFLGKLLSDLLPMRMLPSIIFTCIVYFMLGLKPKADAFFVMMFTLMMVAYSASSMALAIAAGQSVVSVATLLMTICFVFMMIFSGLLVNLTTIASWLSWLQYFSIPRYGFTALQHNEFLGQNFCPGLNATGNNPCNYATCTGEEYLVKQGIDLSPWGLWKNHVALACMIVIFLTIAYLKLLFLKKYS

In general, AC50 refers to the midpoint of the concentration-response curve, whichever way the signal moves. `CC1(C)CCC(=Cc2ccc(Cl)cc2)C1(O)Cn1cncn1` (configuration not stated): the outcome in assay [1], in [3], in assay [5], in assay [6], in assay [7] and in assay [8] was inactive. Also, the molecule was classed as inactive in assay [9] and in assay [10]. For the same molecule, the AC50 in assay [2] is 1.97 µM (active); in [4], 253 µM (active).

For `Cc1nc(N(C)C)nc(OC(=O)N(C)C)c1C`, the molecule was called inactive in assay [1], in assay [4], in [6], in assay [11], in [7] and in assay [9]. The result in [10] and in [12] was inactive. The half-maximal activity concentration (AC50) is 3.94 µM (active) in assay [2] and 20 µM (active) in assay [8].

For the molecule `COP(=O)(OC)O/C(C)=C/C(=O)N(C)C`, the call in assay [1], in assay [2], in assay [3], in [4], in assay [6] and in assay [11] was inactive. Besides, the result in assay [7], in assay [8], in [9], in assay [12] and in assay [13] was inactive.

Regarding `CCCCC(O)(Cn1cncn1)c1ccc(Cl)cc1Cl` (configuration not stated), the molecule was classed as inactive in assay [1], in [6], in [9] and in assay [10]. The AC50 in [2] is 2.08 µM (active); in assay [4], 36.5 µM (active); in assay [14], 1.9 µM (active); in [8] it was 1.13 µM (active).

Consider `COCC(C)N(C(=O)CCl)c1c(C)csc1C` (configuration not stated), for which the result in [1], in assay [5], in [6], in [7], in assay [9] and in assay [10] was inactive. The molecule was called inactive in assay [12]. Further, the figures for the AC50 in assay [2], in assay [4] and in assay [15] were 6.94 µM (active), 60.8 µM (active) and 11.9 µM (active), respectively.

Turning to `CC1(C)C(C=C(Cl)Cl)C1C(=O)OC(C#N)c1cccc(Oc2ccccc2)c1` (configuration not stated), the molecule was called inactive in assay [1], in [6], in [11], in assay [7] and in [9]. Further, the half-maximal activity concentration (AC50) in [2] was 1.54 µM (active); in assay [4], 0.284 µM (active); in [15] it was 4.4 µM (active); in assay [10], 6.01 µM (active).

Regarding `CNC(=O)N(C)c1nnc(C(C)(C)C)s1`, the outcome in assay [1], in [2], in assay [3], in assay [4], in [11] and in [8] was inactive. In assay [10], the molecule was classed as inactive.

For `CSC(=O)c1c(C(F)F)nc(C(F)(F)F)c(C(=O)SC)c1CC(C)C`, the molecule was called inactive in assay [1], in assay [3], in assay [6], in assay [11], in [7] and in [16]. In addition, the molecule was called inactive in assay [10]. Moreover, the AC50 was 2.11 µM (active) in [2]; 9.65 µM (active) in assay [4]; 5.33 µM (active) in assay [14]; 2.07 µM (active) in [8]; 7.07 µM (active) in [9].

As for `Cc1ccc(N=CN(C)C=Nc2ccc(C)cc2C)c(C)c1`, the molecule was classed as inactive in assay [1], in assay [2], in assay [3], in [6] and in [16]. In addition, in [4], the AC50 is 27.5 µM (active).

As for `Cc1cnc(C2=NC(C)(C(C)C)C(=O)N2)c(C(=O)O)c1` (configuration not stated), the molecule was called inactive in [1], in [2], in assay [4], in assay [6], in [11] and in assay [7]. The call in assay [8], in assay [9] and in assay [10] was inactive.
